Experimental findings from PubChem BioAssay (NCATS) are described below.

The structures appear in SMILES notation. Active and inactive are the calls of the source. Where a call stands in place of a potency, no number is given. The call rests on the fitted dose curve; in most records, active means well fitted cell-killing curve with a large enough effect; inconclusive means small, poorly fitted or top-dose-only effect; inactive means flat fitted curve, though single readings scatter.
Potency means the concentration at half of the fitted maximal effect.

The nature of the test: Cell Viability - LYMP1-002 - Assay at 24 hr (AID 993). As to conditions: LYMP1-002 lymphoblastoid cells viability; series mostly up to 92.2 µM. The source says:
NIH Chemical Genomics Center [NCGC]
NIH Molecular Libraries Screening Centers Network [MLSCN]
National Institutes of Environmental Health Sciences [NIEHS]
National Toxicology Program [NTP]
We have developed a 1536-well cell-based assay for quantitative high throughput screening (qHTS) against a number of cell lines to determine in vitro cytotoxicity of small molecules. This particular assay uses a human lymphoblastoid cell line (LYMP1-002) purchased from Coriell Institute for Medical Research.
NCGC Assay Protocol Summary:
The CellTiter-Glo luminescent cell viability assay (Promega) is a homogeneous method to measure the number of viable cells in culture. The end point readout of this assay is based on quantitation of intracellular ATP, an indicator of metabolic activity, using the luciferase reaction. Luciferase catalyzes the oxidation of beetle Luciferin to oxyluciferin and light in the presence of ATP. The luminescent signal is proportional to amount of ATP present.
Using the CellTiter-Glo luminescent cell viability assay, the amount of cellular ATP was measured in the lymphoblastoid cell line with complete culture medium following compound treatment for 24 hours. The assay was performed in opaque white Kalypsys 1536-well plates. In the screen, tetraoctylammonium bromide was used as positive control. Library compounds were measured for their ability to cause acute toxicity in the cell line, as reflected by a decrease in intracellular ATP levels, in a concentration-dependent manner. […] AC50 values were determined from concentration-response data modeled with the standard Hill equation.
qHTS protocol for CellTiter Glo lymphoblastoid cellular assay
[Step] [Parameter] [Value] [Description]
1. Reagent; 5 uL; 2500 lymphoblastoid cells/well
2. Time; 5 hr; 37 C incubation
4. Controls; 23 nL; Tetraoctylammonium bromide 6.4pM to 92 uM
5. Time; 24 hr; 37 C incubation
6. Reagent; 5 uL; CellTiter Glo reagent
7. Time; 30 min; Room Temperature
8. Detection; Luminescence; Viewlux plate reader
Keywords: cell viability, cytotoxicity, lymphoblastoid cell line, luminescence, NTPHTS, NTPHTS_NCGC, NIEHS, DSSTox, MLSMR, MLSCN, NIH Roadmap, qHTS, NCGC
Turning to `CCCCCCCCCCCCCCCC[n+]1ccccc1`, the Potency was 15.8 µM (active).
Turning to `c1ccc2occc2c1`, the Potency entry is “inactive”.
Take `CC(C)(c1ccc(O)cc1)c1ccc(O)cc1`: the Potency entry is “inactive”.
Regarding `Nc1cccc2c(N)cccc12`, the Potency entry was “inactive”.
On to `CCCCC(CC)COC(=O)c1ccccc1C(=O)O` (stereo not given), for which the Potency entry is “inactive”.
On to `Nc1ccc(O)cc1`, for which the Potency is 39.8 µM (active).
On to `O=C(NO)c1ccccc1`, for which the Potency entry is “inactive”.
`Cc1ccc(O)cc1`: the Potency result was “inactive”.
Consider `CCCC(=O)c1cc(O)c(O)cc1O`, for which the Potency entry is “inactive”.
With `Brc1ccccc1-c1ccccc1`, the Potency entry is “inactive”.
Take `COc1cc(C=O)ccc1O`: the Potency entry is “inactive”.
For the compound `C1=CC2C3C=CC(C3)C2C1` (stereo not given), the Potency entry was “inactive”.
Take `CC(=O)OC/C=C(C)/C=C/C=C(C)/C=C/C1=C(C)CCCC1(C)C`: the Potency entry is “inactive”.
As for `Oc1ccccc1`, the Potency result was “inactive”.
On to `O=C(c1ccccc1)c1ccccc1`, for which the Potency entry is “inactive”.
For `CC(C)C(C)(C)C(C)(C)C(C)(C)S`, the Potency result is “inactive”.
`Nc1c2ccccc2nc2ccccc12`: the Potency was 20 µM (active).
Then `O=C(Oc1ccccc1)c1ccccc1O`, with “inactive”.
In the case of `Cc1cc(C(C)(C)C)c(O)c(C(C)(C)C)c1`, the Potency result is “inactive”.
On to `OCc1c[nH]c2ccccc12`, for which the Potency entry is “inactive”.
